Source: PubChem BioAssay (National Center for Advancing Translational Sciences (NCATS))
Compounds with a hit are over-represented: about 3.7% of the library has one in this group of screens.
PTHR1 agonist: activates the human parathyroid hormone receptor PTHR1 | Potency, µM (top dose mostly 115 µM), without a hit: top-dose activation, actives largely listed as activators | AID 743266 | HEK293 GP2 PTHR1 cells, GloSensor cAMP luminescence, 1 h | Q03431 | actives 0.075% (n = 410,000); also: potency is read from the fitted curve at half-maximal effect; nearly all actives have a fitted effect of over 55% in size
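HEK-293-derived GP2 cells expressing PTHR1 and a GloSensor cAMP reporter, 3,000/well, plated overnight, given luciferin plus IBMX (each 0.5 mM as added) for 1 h at 37 °C, then compound for 1 h at 37 °C. Luminescence was read after 15 min at room temperature.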
BRCA1 expr act: BRCA1 expression activation; MCF7-BRCA1-FFLuc reporter, luminescence, 48 h; response scale: scaled: vehicle 0%, 10 µM genistein 100%; Potency, µM (doses to about 46.1 µM), without a hit: top-dose activation, usual class: activators; actives 1.1% (n = 380,000); also: potency is read from the fitted curve at half-maximal effect; nearly all actives have a fitted effect of over 80% in size
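MCF7-BRCA1-FFLuc, 2000 cells/well; 2 h attach, 37 °C/5% CO2; compound 48 h; luciferase substrate 15 min; luminescence end-point. Norm. to genistein 10 microM max activation and DMSO; concentration-response curves fitted.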
RGS4 inhibitor: blocks human RGS4-accelerated GTP hydrolysis. Potency, µM (top dose mostly 114 µM), without a hit: at the top dose activity change, negative = inhibition, actives largely listed as inhibitors. Transcreener GDP fluorescence polarization, RGS4-accelerated GTP hydrolysis. P49798. actives 0.039% (n = 390,000). AID 504845; also: potency is read from the fitted curve at half-maximal effect; % is scaled to controls: 0 for no effect and ±100 for the full control effect; nearly all actives have a fitted effect of over 75% in size
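MLSMR compounds (23 nl, pin-transferred) preincubated 10 min at room temperature with a 500nM (2x) first reagent, then RGS4 at 900nM (2x) plus Transcreener GDP mix added; fluorescence polarization (620/688 nm) read before and after 90 min at 30 °C.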
B2AR arrestin: recruits beta-arrestin to the human beta2-adrenergic receptor; Potency, µM (top dose mostly 46.1 µM), inactives show at the top dose activation, most hits filed as activators; beta-arrestin recruitment to beta2AR, cell-based reporter; AID 492947; actives 0.02% (n = 330,000);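 also: potency is read from the fitted curve at half-maximal effect; 0% = DMSO controls and full agonism = EC100 isoproterenol or metaproterenol; nearly all actives have a fitted effect of over 65% in size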
DRD3 antagonist: D3 dopamine receptor (human) antagonism; max response, negative = inhibition, %; AID 652054; actives 2.5% (n = 360,000); D3R cells, DiscoveRx beta-arrestin luminescence, antagonist mode; stronger effect = lower value; P35462; in the data active = max response below about -50%; inconclusive = no clear call, values can overlap the other calls; also: % is scaled to controls: 0 for no effect and ±100 for the full control effect
Target sequence (P35462 whole entry, looked up): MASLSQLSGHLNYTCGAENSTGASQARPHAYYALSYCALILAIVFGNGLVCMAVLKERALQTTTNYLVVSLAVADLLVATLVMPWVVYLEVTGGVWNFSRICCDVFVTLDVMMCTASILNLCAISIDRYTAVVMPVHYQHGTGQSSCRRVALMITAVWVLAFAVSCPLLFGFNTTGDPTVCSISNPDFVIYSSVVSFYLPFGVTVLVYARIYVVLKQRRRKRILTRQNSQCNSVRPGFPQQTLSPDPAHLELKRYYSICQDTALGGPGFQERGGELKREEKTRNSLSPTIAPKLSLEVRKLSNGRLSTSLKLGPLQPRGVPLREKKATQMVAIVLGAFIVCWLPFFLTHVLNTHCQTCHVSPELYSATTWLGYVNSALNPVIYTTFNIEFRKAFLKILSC
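Cells expressing the human receptor were seeded at 1500 cells/well, incubated overnight at 37 degrees C in 5% CO2, then exposed to library compounds with dopamine controls for 90 minutes at 37 degrees C before luminescent detection.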
D3 ag: agonists of human D3 dopamine receptor; P35462; D3R DiscoveRx beta-arrestin cells, luminescence, 90 min; max activation, %; actives 0.58% (n = 410,000); in the data active = max activation above about 30%; also: 0% is about no effect
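Cells at 1500/well, incubated overnight, then treated with pinned compounds (dopamine as control) for 90 min at 37 degrees C. DiscoveRx reagent added for 30 - 60 minutes at room temperature; luminescence read.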
Starred values were filed as active, the others as inactive; i = inactive; ? = inconclusive; . = not tested or not shown; [ ] = remark or other dose. Unless noted, calls follow the shape of the dose curve; as a rule, active = well fitted curve in the direction sought with a large enough effect; inconclusive = small, poorly fitted or top-dose-only effect, or another doubt; inactive = no such curve, though single readings can be large; an effect the other way counts as inactive or inconclusive.

SMILES | PTHR1 agonist | BRCA1 expr act | RGS4 inhibitor | B2AR arrestin | DRD3 antagonist | D3 ag
COc1ccc(CN2CCN(Cc3ccccc3C(F)(F)F)CC2)c(OC)c1 | -1% | -21% | -14% | 0% | ? | -36
O=C(C(=Cc1ccc(F)cc1)C(=O)c1ccccc1)c1ccccc1 | -38% | 0% | . | . | -62* | -8
COc1cccc(NC(=O)CC(=O)Nc2ccc3nc4n(c(=O)c3c2)CCCCC4)c1 | -25% | 0% | -5% | . | . | -3
O=C(Nc1ccc(Cl)cc1)Nc1ccc(Cl)c(Cl)c1 | -61% | -16% | -2% | 0% | 12 | 13
O=C(Nc1ccccc1)Nc1ccc(Cl)c(S(=O)(=O)N2CCOCC2)c1 | -43% | -42% | 6% | 0% | -51* | -11
Clc1ccc(-c2csc(N3CCOCC3)n2)cc1 | -21% | 7.1µM* | -2% | 0% | 12 | 11
O=C(CNC(=O)c1nc[nH]c1C(=O)NCC(=O)OCc1ccccc1)OCc1ccccc1 | -2% | -7% | 1% | 0% | 82 | 5
O=C(Cn1cnc2ccc(Cl)cc2c1=O)NC1CCS(=O)(=O)C1 (stereo not drawn) | -3% | -20% | 14% | 0% | -13 | -10
O=C(COc1ccccc1Cl)Nc1ccc(Cl)cn1 | -6% | 10µM* | -14% | 0% | 20 | 1
NC(=O)c1ccc(-n2nnnc2SCC(=O)Nc2ccc(F)cc2)cc1 | -12% | 5% | 13% | -1% | -19 | -23
COc1cccc(NC(=O)CCN2CCN(c3ccccc3F)CC2)c1 | i | -5% | -26% | 0% | ? | 39*
COC(=O)c1ccc(OCC(=O)c2ccccc2)cc1 | i | 11µM* | -12% | 0% | -6 | -13
Cc1ccc(S(=O)(=O)/N=C2\C=C(NS(=O)(=O)c3ccccc3)C(=O)c3ccccc32)c(C)c1 | i | -10% | ? | . | ? | -23
CN(C)CCCNc1nc2sc3c(c2c(=O)n1CCc1ccccc1)CCCCC3 | i | -88% | 3% | 0% | 7 | -12
Oc1ccc(CN2CCCc3ccccc32)c2cccnc12 | i | -84% | ? | 0% | -22 | 8
COC(=O)c1ccccc1NC(=O)Cn1c(=O)n(CCCCC(=O)NCc2ccc3c(c2)OCO3)c(=O)c2ccccc21 | -23% | 3% | 22% | . | . | 4
O=C(NCCN1CCOCC1)N1c2ccccc2Sc2ccccc21 | i | 17% | -23% | 0% | -53* | -17
CC(=O)NN1C(=O)/C(=C\c2ccc(Br)o2)SC1=S | -31% | -42% | -36% | 8% | -59* | -4
CC1(Cc2cc(Cl)ccc2C(F)(F)F)C(=O)Nc2cc(-c3ccccc3Cl)ccc21 (stereo not drawn) | -7% | -4% | . | . | -22 | -6
CNC(=O)c1ccccc1Sc1ccc2c(/C=C/c3ccccn3)n[nH]c2c1 | . | . | . | . | . | 6
O=C(/C=C/c1ccccc1Cl)NCc1cccs1 | -3% | 4µM* | -1% | -1% | 2 | -9
CCOC(=O)c1ccc(S(=O)(=O)N2CCN(CC(=O)NC(=O)NC(C)(C)C)CC2)cc1 | -28% | -4% | 10% | 0% | -71* | 3
COc1cc(C#N)ccc1OC(=O)c1cccc(S(=O)(=O)N2CCN(C)CC2)c1 | -15% | -28% | 28% | 0% | ? | -1
CCC(=O)N1CCCC1(C)C(=O)Nc1cccc(Oc2ccccc2)c1 (stereo not drawn) | -1% | 1% | . | . | 11 | 6
O=C(NCc1ccc(Cl)cc1Cl)Nc1ccccc1 | -20% | ? | -9% | . | 11 | 2
CCOc1cc(N2CCOCC2)c(OCC)cc1NC(=O)COC(=O)c1ccc(OC)c([N+](=O)[O-])c1 | -11% | -5% | -37% | . | 86 | -7
C[C@H]1CN([C@@H](C)CO)C(=O)CCCn2nncc2CO[C@H]1CN(C)C(=O)Nc1ccc2c(c1)OCO2 | i | 9% | . | . | 5 | 2
CNc1ccc(-c2cccc([N+](=O)[O-])c2)cn1 | i | 33% | . | . | -59* | -8
